Results: PubChem BioAssay AID651735 (Southern Research Specialized Biocontainment Screening …, 2012)
A number with no mark means an inactive call. The rule behind the calls is not given here.

Assay: Vero 76 cell cytotoxicity, cytotoxicity control for VEEV inhibitor project, set 8 (AID 651735)
Settings: Vero 76 cells viability; series mostly up to 50 µM; viability: at the top concentration

**Q.** Which “viability” value does the source give for CCN1CCN(Cc2nc3ccc([N+](=O)[O-])cc3c(=O)n2-c2ccccc2F)CC1 here?
**A.** The value was 87.5%.

**Q.** For O=c1c2cc([N+](=O)[O-])ccc2nc(CN2CCCNCC2)n1-c1ccccc1, which “viability” value is on record?
**A.** The value was 90.8%.

**Q.** For CN(c1ccc(OCc2ccccc2)cc1)c1nc(=O)c2cccnc2s1, which “viability” value is on record?
**A.** The value was 83.4%.

**Q.** Which “viability” value does the source give for COc1ccc(CNc2nc(=O)c3cccnc3s2)cc1 here?
**A.** Its value is 96.2%.

**Q.** Which “viability” value does the source give for CN1CCN(C)C(=Nc2ccc([N+](=O)[O-])cc2C(=O)Nc2ccccc2F)C1 here?
**A.** Its value is 94.6%.

**Q.** For O=c1c2cc([N+](=O)[O-])ccc2nc(CN2CCCNC2)n1-c1ccccc1, which “viability” value is on record?
**A.** The value was 91.1%.

**Q.** Which “viability” value does the source give for COc1ccc(NC(=O)c2cc([N+](=O)[O-])ccc2N=C2CN(C)CCN2C)cc1 here?
**A.** Its value is 101%.

**Q.** For COc1ccc(Nc2nc(=O)c3cccnc3s2)cc1, which “viability” value is on record?
**A.** Its value is 94.6%.

**Q.** For O=c1c2cc(F)c(F)cc2nc(CN2CCNCC2)n1-c1ccccc1, which “viability” value is on record?
**A.** The value was 99.6%.

**Q.** Which “viability” value does the source give for CN1CCN(C)C(=Nc2ccc(C#N)cc2C(=O)Nc2ccccc2)C1 here?
**A.** Its value is 91.2%.

**Q.** With CN1CCN(C)C(=Nc2ccc([N+](=O)[O-])cc2C(=O)Nc2ccccc2)C1 as the compound, how does the “viability” value read?
**A.** The value was 88.6%.

**Q.** Which “viability” value does the source give for CCN1CCN(C2c3ncccc3C(=O)N2c2ccccc2)CC1 (stereo not drawn) here?
**A.** Its value is 95.4%.

**Q.** For CCN1CCN(Cc2nc3ccc(-c4ccccn4)cc3c(=O)n2-c2ccccc2)CC1, which “viability” value is on record?
**A.** Its value is 89.5%.
